Among the data in PubChem BioAssay AID624273 (Broad Institute, 2012) are outcome values, retold here.

Among all 1,000 compounds or so, about 230 (23%) were called active. About 1% were inconclusive and are not listed. The rule behind the calls is not given here. This is one part of the list. Results with a measured potency or affinity are listed apart.

In this assay the target is Long-chain-fatty-acid--AMP ligase FadD28 (Mycobacterium tuberculosis (strain ATCC 25618 / H37Rv)) (UniProt P9WQ59). Description: inhibitors of FadD28 bisubstrate probe binding, dose response, biochemical, fluorescence polarization, cherry-pick (AID 624273). As to conditions: series mostly up to 50 µM.
Chain of Long-chain-fatty-acid--AMP ligase FadD28 (Mycobacterium tuberculosis (strain ATCC 25618 / H37Rv)) (P9WQ59 whole entry, looked up): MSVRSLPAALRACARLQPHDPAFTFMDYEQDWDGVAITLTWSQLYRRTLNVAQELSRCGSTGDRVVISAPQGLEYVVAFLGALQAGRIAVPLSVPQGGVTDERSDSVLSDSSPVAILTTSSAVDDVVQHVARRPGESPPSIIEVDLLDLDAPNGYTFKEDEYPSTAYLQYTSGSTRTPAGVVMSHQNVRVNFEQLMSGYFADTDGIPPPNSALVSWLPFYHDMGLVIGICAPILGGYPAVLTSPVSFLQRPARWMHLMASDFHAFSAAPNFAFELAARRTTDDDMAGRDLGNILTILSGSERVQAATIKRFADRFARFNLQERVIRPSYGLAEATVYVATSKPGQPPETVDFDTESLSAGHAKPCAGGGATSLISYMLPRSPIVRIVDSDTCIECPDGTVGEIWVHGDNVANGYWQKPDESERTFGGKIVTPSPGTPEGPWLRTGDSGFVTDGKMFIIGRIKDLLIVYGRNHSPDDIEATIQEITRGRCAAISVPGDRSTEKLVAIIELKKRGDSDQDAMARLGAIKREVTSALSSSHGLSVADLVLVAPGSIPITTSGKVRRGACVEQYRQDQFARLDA
As to `O=C(NCc1ccccc1)C1=C[C@@H](c2ccc(C(F)(F)F)cc2)C[C@@H](OCCCCO)O1`, the molecule was classed as inactive.

In the case of `NC(Cc1ccc(C(F)(F)F)cc1)c1csc(NC(=O)Nc2ccccc2Cl)n1` (stereo not drawn), the outcome was inactive.

Turning to `Cc1onc(C(=O)N2CCC(C(N)=O)CC2)c1-c1ccccc1Cl`, the outcome was inactive.

In the case of `COc1cc(NC(=O)C2CCN(S(=O)(=O)c3ccc(Cl)cc3)CC2)ccc1-n1cnnn1`, the call was inactive.

Regarding `CSc1cccc(CN2CCC(CCC(=O)NC3CC3)CC2)c1`, the molecule was classed as inactive.

For `S=c1nc(-c2ccco2)[nH][nH]1`, the outcome was inactive.

With `COc1ccc(OC)c(-n2c(-c3cc(-c4ccco4)[nH]n3)n[nH]c2=S)c1`, the call was inactive.

In the case of `Cc1nnc(NC(=O)C2CC(=O)N(c3ccc4c(c3)OCCO4)C2)s1` (stereo not drawn), the result was inactive.

For `COc1ccc(C2(CNC(=O)C(c3ccccc3)c3ccccc3)CCOCC2)cc1OC`, the result was inactive.

Turning to `NNC(=O)C1CCCn2c1nc1sc3c(c1c2=O)CCCC3` (stereo not drawn), the molecule was called inactive.

Take `Cc1ccc(C(=O)NCCSCc2ccc(Cl)cc2Cl)cc1[N+](=O)[O-]`: the molecule was called inactive.

For the molecule `O=C(CSc1ccc(Cl)cc1)N1CCOCC1`, the molecule was called inactive.

Take `COc1ccc(CNC(=O)c2ccc(Cl)c(S(=O)(=O)N3CCCCCC3)c2)cc1`: the result was inactive.

In the case of `COc1ccc(CCNC(=O)c2ccc(CNS(=O)(=O)c3cccc(Cl)c3)cc2)cc1OC`, the call was inactive.

As for `Cc1ccc(CSCCNC(=O)c2ccc(NS(C)(=O)=O)cc2)cc1`, the molecule was called inactive.

Take `Cc1ccc(CSCCNC(=O)/C=C/c2ccccc2Cl)cc1`: the call was inactive.

Turning to `COc1ccc(C(=O)NCCSCc2ccc(C)cc2)cc1`, the molecule was called inactive.

As for `Brc1ccc(Sc2cnc3ccccc3n2)cc1`, the result was inactive.

With `C=CCSc1nnc2nc3c(nn12)c1cc(C)ccc1n3CC=C`, the call was inactive.

For `COc1ccc(C(=O)NCc2ccc(C)cc2)cc1S(=O)(=O)N1CCCc2ccccc21`, the result was inactive.

For `COC(=O)CC1C(=O)NCCN1C(=O)c1ccc(S(=O)(=O)N2CCOCC2)cc1` (stereo not drawn), the molecule was classed as inactive.

For the molecule `COc1ccc(C(=O)Nc2ccc(C)cn2)cc1S(=O)(=O)N1CCCc2ccccc21`, the outcome was inactive.

`COc1ccc(CCNC(=O)c2ccc(CNS(=O)(=O)c3ccc(C(C)(C)C)cc3)cc2)cc1OC`: the molecule was called inactive.

Consider `CC1(c2ccc(OC(F)F)cc2)NC(=O)N(CC(=O)NC2CCCC2)C1=O` (stereo not drawn), for which the call was inactive.

On to `CC(C)CCNc1nc(N2CCCC2)c2c(c1C#N)CCN(C)C2`, for which the molecule was called inactive.

With `CN(c1ccccc1)S(=O)(=O)c1ccc(NC(=O)CC(=O)c2ccccc2)cc1`, the molecule was called inactive.

For `O=C(CCNC(=O)c1ccc([N+](=O)[O-])cc1)Nc1ccccc1N1CCOCC1`, the call was inactive.

`Cc1ccc(NC(=O)c2cc([N+](=O)[O-])ccc2N2CCOCC2)cc1C`: the call was inactive.

On to `CCN(CC)S(=O)(=O)c1cc(NC(=O)c2cc([N+](=O)[O-])ccc2N2CCOCC2)ccc1C`, for which the result was inactive.

As to `O=C(NNC(=O)c1ccc(Cl)c([N+](=O)[O-])c1)c1ccncc1`, the outcome was inactive.

Turning to `O=C1C=C(O)CC(c2ccco2)C1` (stereo not drawn), the outcome was inactive.

Turning to `CC(=O)C1=C(C)NC(SCC(=O)c2ccc(F)cc2)=C(C#N)C1c1ccco1` (stereo not drawn), the outcome was inactive.

`COc1ccc(NC(=O)Nc2ccc3c(c2)C(=O)N([C@H](C)CO)C[C@H](C)[C@@H](CN(C)S(=O)(=O)c2ccc(OC)cc2)O3)cc1`: the molecule was called inactive.

For the molecule `CCN(CC)CCCNC(=O)C1c2ccccc2C(=O)N(C)C1c1ccc(OC)cc1` (stereo not drawn), the call was inactive.

In the case of `COc1ccc(/C(N)=N/OC(=O)c2c(-c3ccccc3Cl)noc2C)cc1OC`, the result was inactive.

For `CCOc1cc(/C=C2\SC(=O)N(CC(=O)Nc3ccccc3F)C2=O)cc([N+](=O)[O-])c1O`, the result was inactive.

As for `O=C1/C(=C\c2cc([N+](=O)[O-])ccc2O)SC(=S)N1Cc1ccc(Cl)cc1`, the molecule was called inactive.

Regarding `O=C(CNC(=O)c1nc[nH]c1C(=O)NCC(=O)OCc1ccccc1)OCc1ccccc1`, the call was inactive.

As for `COc1ccc(OC)c2[nH]c(=O)c(CCNS(=O)(=O)c3ccc(Cl)cc3)cc12`, the outcome was inactive.

For the molecule `Cc1cccc(C(=O)NCC(=O)OCc2nc(N)nc(Nc3ccccc3C)n2)c1`, the molecule was classed as inactive.

For `O=C(O)CCCc1nc(-c2ccccc2)no1`, the outcome was inactive.

With `CCOc1cc(/C=C2\N=C(SC)SC2=O)cc([N+](=O)[O-])c1OC(C)=O`, the result was inactive.

For the molecule `CCC(C)OC(=O)C1=C(C)NC(=O)CC1c1ccccc1OC` (stereo not drawn), the call was inactive.

Take `Cc1ccc(/C=C/C(=O)C2C(=O)c3ccccc3C2=O)cc1`: the outcome was inactive.

On to `Cc1noc(C)c1C(=O)NCc1ccccc1Br`, for which the result was inactive.

With `O=C(NNC1CC(=O)N(c2ccc(Br)cc2)C1=O)c1cccnc1` (stereo not drawn), the result was inactive.

On to `O=C(O)c1ccc(N=C2SCC(=O)N2Cc2ccccc2)cc1`, for which the molecule was classed as inactive.

For `O=C1CC(C(=O)Nc2ccc(Br)cc2)S/C(=N\N=C\c2ccco2)N1` (stereo not drawn), the molecule was classed as inactive.

As for `CN(C)S(=O)(=O)c1cc(NC(=O)CSc2ncc(C(F)(F)F)cc2Cl)ccc1Cl`, the result was inactive.

In the case of `COc1cccc(NC(=S)/C(=C(\[O-])c2cc(C)n(-c3ccccc3F)c2C)[n+]2ccc(N(C)C)cc2)c1`, the molecule was classed as inactive.

As to `O=C(c1cc2cc(Cl)ccc2[nH]1)N1CCCCC1`, the outcome was inactive.

As to `C/C(=N\N=C(/N)SC1CC(=O)N(c2ccc(Br)cc2)C1=O)c1cccs1` (stereo not drawn), the result was inactive.

Consider `CCN(CC)c1ccc(/C=N/NC(=O)Cc2cccs2)c(O)c1`, for which the result was inactive.

For the molecule `C[C@H](CO)N1C[C@H](C)[C@H](CN(C)S(=O)(=O)c2cccs2)Oc2ccc(NC(=O)Nc3ccc4c(c3)OCO4)cc2CC1=O`, the molecule was called inactive.

For `Cc1ccc(-n2ncc3c(=O)[nH]c(SCC(=O)N4CC(=O)Nc5ccccc54)nc32)cc1`, the molecule was called inactive.

With `O=C(Cc1ccccc1[N+](=O)[O-])OCC(=O)c1c[nH]c2ccccc12`, the molecule was called inactive.

In the case of `COc1ccc(S(=O)(=O)NCC2CCCN(Cc3cn(C)nc3C)C2)cc1` (stereo not drawn), the outcome was inactive.

As for `O=C(Cn1cc2c(n1)CCCC2)Nc1cc(-c2cccc(Cl)c2)no1`, the outcome was inactive.

Turning to `CCCCOc1[nH]c2nc(-c3ccco3)n(Cc3ccco3)c(=N)c2c1C#N`, the result was inactive.

`COc1ccc(-c2nc3ccccc3c(=O)n2CCCN2CCOCC2)cc1`: the result was inactive.

For `COC(=O)c1sc(NC(C)=O)c(C(=O)OC)c1C`, the outcome was inactive.

For `O=C1NN(c2ccc(Cl)c(Cl)c2)C(=O)/C1=C/c1ccc(-c2ccccc2C(=O)O)o1`, the call was inactive.

In the case of `O=[N+]([O-])c1ccc2[nH]c(=S)sc2c1`, the result was inactive.

With `Clc1cccc(/C=N/N2CCN(Cc3ccccc3)CC2)c1`, the call was inactive.

As for `O=C(Nc1cnc2sccn2c1=O)c1ccccc1Cl`, the call was inactive.

In the case of `CC1=NN(c2ccc([N+](=O)[O-])cc2)C(=O)C1`, the molecule was called inactive.

On to `Cc1ccc(-n2nnnc2SCC(=O)Nc2nc(-c3ccc(F)cc3)cs2)cc1C`, for which the molecule was called inactive.

On to `COc1ccccc1CO/N=C/NC(=O)c1c(OC)ccnc1Oc1ccc(F)cc1`, for which the call was inactive.

Consider `COCCNC(=O)C1CC(=O)N(c2ccc(OC)cc2)C1c1ccc(OC)cc1` (stereo not drawn), for which the molecule was classed as inactive.

As to `CCCOC(=O)c1ccc(NC(=O)c2cc(OC)c(OC)c(OC)c2Br)cc1`, the outcome was inactive.

Regarding `COc1ccc(/C=C2/NC(=O)N(CC(=O)Nc3cccc(C)c3)C2=O)cc1O`, the result was inactive.

In the case of `Cc1cccc(NC(=O)CN2C(=O)N/C(=C/c3ccc(C)s3)C2=O)c1`, the molecule was classed as inactive.

Consider `CCOc1cc(C2NC(=O)NC(C)=C2C(=O)OCC2CCCCC2)ccc1O` (stereo not drawn), for which the molecule was called inactive.

Regarding `CC(C)NC(=O)N1CCC(n2nccc2NC(=O)CCOc2ccccc2)CC1`, the call was inactive.

Consider `O=C1NC(=S)S/C1=C\c1cc2ccccc2nc1N1CCCCC1`, for which the molecule was classed as inactive.

Turning to `COc1ccc(/C=C2/C(=O)N(Cc3ccco3)C(=O)N(C(C)C)C2=O)cc1`, the call was inactive.

Take `CC1CC(C)CN(CCCNC(=O)Cn2cccc2C(=O)c2ccccc2)C1` (stereo not drawn): the molecule was classed as inactive.

As for `CC(=O)c1ccc(C(=O)N2CCCC(Nc3ccccc3)C2)s1` (stereo not drawn), the molecule was called inactive.

`O=C(c1ccc2nc(Cc3cccc(Cl)c3)oc2c1)N1CCC(O)CC1`: the call was inactive.

Consider `CCOC(=O)Nc1cc(N)ncn1`, for which the result was inactive.

On to `COc1ccc(CCNC(=O)C(=O)NCCCN2CCOCC2)cc1`, for which the call was inactive.

Consider `CCN(CC)c1ccc(/C=c2\sc3nnc(-c4ccccc4Cl)n3c2=O)cc1`, for which the result was inactive.

As to `Cc1ccc(S(=O)(=O)N2CCC(NC(=O)c3cccc(F)c3)CC2)cc1`, the molecule was called inactive.

Regarding `CCC1(C)Cc2ccccc2-c2nc(NCCO)[nH]c(=O)c21` (stereo not drawn), the molecule was called inactive.

Regarding `COCC(=O)/C=C1\Sc2ccccc2N1C`, the call was inactive.

For `O=Cc1ccc(C(=O)OCC(=O)NC(=O)Nc2ccccc2F)cc1`, the molecule was called inactive.

In the case of `COc1cccc(-c2nc3ccc(C(=O)NC(C)Cc4cccnc4)cc3o2)c1` (stereo not drawn), the outcome was inactive.

`Cc1ccc(OCC(=O)Nc2ccncc2)cc1`: the result was inactive.

For `Cc1ccc2nc(SCC(=O)Nc3ccc(C(N)=O)cc3)[nH]c2c1`, the molecule was classed as inactive.

On to `O=S(=O)(c1ccc(N2CCC(c3ccc(Cl)cc3)=N2)cc1)N(CCO)CCO`, for which the call was inactive.

With `NC(N)=NS(=O)(=O)c1ccc(NC(=S)NC(=O)/C=C/c2ccc(F)cc2)cc1`, the result was inactive.

Regarding `Cc1noc(NS(=O)(=O)c2ccc(NC(=O)/C=C/c3ccc(Br)cc3)cc2)c1C`, the call was inactive.

For `CCOc1ccc(N(C(C)C(=O)Nc2cccnc2)S(C)(=O)=O)cc1` (stereo not drawn), the molecule was called inactive.

`COc1ccc(C2=NOC(C)(c3nnc(-c4ccccc4)o3)C2)cc1` (stereo not drawn): the result was inactive.

In the case of `Cc1cc(-c2ccc(C)c(S(=O)(=O)Nc3ccc(S(N)(=O)=O)cc3)c2)on1`, the molecule was called inactive.

With `O=S(=O)(c1ccc(Nc2ccc(-c3ccc4c(c3)OCCO4)nn2)cc1)N1CCCC1`, the outcome was inactive.

On to `Cc1ccccc1C(=O)OCCN(C)Cc1ccccc1`, for which the molecule was classed as inactive.

In the case of `COC(=O)C1=C(C)N(CCc2c[nH]c3ccccc23)C(=O)C1`, the outcome was inactive.

Turning to `CC(C)(C)c1ccc(OCCC(=O)Nc2cccc(S(=O)(=O)N3CCCC3)c2)cc1`, the molecule was called inactive.

Turning to `COC(=O)c1cn(NC(=O)c2ccc([N+](=O)[O-])c(C)c2)c(=O)c2ccccc12`, the outcome was inactive.

For `N#CC(=C=[N-])C1=C(C#N)C(c2ccccc2F)C([n+]2ccccc2)C(O)(C2CC2)N1` (stereo not drawn), the outcome was inactive.

Consider `COc1ccccc1C/C(N)=N/OC(=O)c1cccs1`, for which the outcome was inactive.

As for `COc1ccc(OC)c(NC(=O)CN2C(=O)C(C)N(c3ccc(C)cc3)C2=O)c1` (stereo not drawn), the result was inactive.
